Test results: PubChem BioAssay AID686979 (National Center for Advancing Translational Sciences (NCATS), 2013)
Out of some 420,000 compounds screened, about 50,000 (12%) were called active. Inconclusive results (about 26%) are left out. Shown is part of a subset that was picked to be rich in actives. A number with no mark means an inactive call. Calls come from the whole dose curve; as a rule, active = well fitted inhibition curve with a large enough effect; inconclusive = small, poorly fitted or top-dose-only effect; inactive = flat fitted curve, though single readings scatter.

Assay: qHTS for Inhibitors of human tyrosyl-DNA phosphodiesterase 1 (TDP1): qHTS in cells in presence of CPT; note: nearly all actives have a fitted effect of over 55% in size
Settings: chicken DT40 Tdp1-/-;hTDP1 cells + 20 nM CPT, ATP luminescence, 48 h; series mostly up to 46.2 µM; activity change, negative = growth inhibition: at the top concentration
Procedure, shortened: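 Chicken DT40 Tdp1-/- cells complemented with human TDP1, 400 cells/well, exposed to compounds plus 20 nM camptothecin for at least 48 h at 37 C; viability read as ATP content by CellTiter-Glo luminescence.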
% is set by controls: 0 for no effect and ±100 for the full control effect; potency is the fitted concentration of half-maximal effect.

Structure (SMILES) | activity change, negative = growth inhibition | Potency
CC1CN(C2CCCCC2)c2nc3c(c(=O)n(C)c(=O)n3C)n2C1 (configuration not stated) | -29.8% | –
COC(=O)C1(C)NC(c2ccccc2OC)C2C(=O)N(c3ccccc3)C(=O)C21 (configuration not stated) | -4.8% | –
Cn1c(C(=O)N2CCC(C(N)=O)CC2)cc2c(=O)n(C)c3ccccc3c21 | -4.68% | –
C/C(=N/OC(=O)c1cccc(C(F)(F)F)c1)c1cnccn1 | 0.565% | –
CSC(=S)N/N=C/c1c[nH]c2ccccc12 | – | 0.651 µM (active)
COc1ccc(NC(=O)Cn2c(-c3ccc(OC)cc3)cn(-c3ccc(C)cc3)c2=O)cc1 | -0.508% | –
Cc1nnc(SC(C)C(=O)c2c[nH]c3ccccc23)n1C1CC1 (configuration not stated) | -7.04% | –
CCN(CC(=O)Nc1ccc(S(=O)(=O)N2CCCC2)cc1)CC(=O)Nc1cccc(OC)c1 | – | inactive
COc1ccc(Cl)cc1NC(=O)CN(C)CC(=O)Nc1ccc2c(c1)OCO2 | -29.4% | –
COc1ccc(Cl)cc1N(CC(=O)N/N=C/c1ccc(OCC(N)=O)cc1)S(C)(=O)=O | -1.8% | –
CC(=O)Nc1ccc(NC(=S)NC(=O)/C=C/c2ccccc2)cc1 | 21.7% | –
CCCCNc1nc2c(c(=O)n(C)c(=O)n2C)n1Cc1cccc(OC)c1 | – | 2.91 µM (active)
COCCNC(=O)C1CCN(S(=O)(=O)c2ccc3c(c2)OCCO3)CC1 | -10.3% | –
O=C(NCC(O)c1ccc([N+](=O)[O-])cc1)C1CCCCC1 (configuration not stated) | -1.64% | –
CCOc1ccccc1NC(=O)C1CCCN(C(=O)Nc2ccccc2)C1 (configuration not stated) | -4% | –
c1ccc(CN2CCC(N=C3NN=C(c4ccc5c(c4)OCCO5)CS3)CC2)cc1 | -26.3% | –
Cc1ccccc1CNC(=O)C(=O)NCC(c1cccs1)S(=O)(=O)c1cccs1 (configuration not stated) | – | 13 µM (active)
O=C(N[C@H]1C/C=C\C(c2ccc(F)cc2)N(Cc2ccccc2)C(=O)C1)OCC1c2ccccc2-c2ccccc21 (some centres not stated) | – | 18.4 µM (active)
O=C(NC(c1ccccc1)c1ccccc1)N1CCN(CCO)CC1 | 0.157% | –
O=C(COC(=O)c1ccccc1O)NCc1ccco1 | -1.93% | –
CCOC(=O)c1cnc(SC)nc1Sc1ccc(Cl)cc1Cl | -26.7% | –
Cc1cccc(N=Nc2c(C)[nH]n(-c3ccccc3)c2=O)c1 | – | inactive
COc1cccc(OC)c1C(=O)N1CCN(Cc2cccnc2)CC1 | 0.63% | –
Cc1ccc(NC(=O)Cc2nnc(SCC(=O)Nc3nncs3)n2C)cc1 | 0.361% | –
OCC1(CCc2ccccc2)CCN(Cc2ccc3nsnc3c2)CC1 | -0.556% | –

Structure (SMILES) | activity change, negative = growth inhibition | Potency
O=[N+]([O-])c1cc(S(=O)(=O)CCCN2CCOCC2)ccc1F | – | 20.6 µM (active)
O=C(NN1C(=O)C2C3C=CC(C3)C2C1=O)c1ccco1 (configuration not stated) | 12.1% | –
CCCc1[nH]nc2c1C(C1CC=CCC1)C(C#N)=C(N)O2 (configuration not stated) | – | 16.4 µM (active)
CCCCc1ccc(S(N)(=O)=O)cc1 | 0.496% | –
O=C(Cc1cccc2ccccc12)NCCC1=CCCCC1 | -28.8% | –
CCCNC(=S)N1CCC(NC(=O)C23CC4CC(CC(C4)C2)C3)CC1 | -18.2% | –
CCOC(=O)CNC(=O)c1cc2c(=O)n3cccc(C)c3nc2s1 | -15.6% | –
COc1ccc(C(=O)Nc2ccccc2C(=O)N/N=C/c2ccc(O)c(OC)c2)cc1 | – | 16.4 µM (active)
O=C1COc2c1ccc(O)c2O | -24.3% | –
CC(=O)NC(CC(=O)Nc1ccc(S(=O)(=O)N2CCOCC2)cc1)c1ccccc1 (configuration not stated) | 0.997% | –
CCCc1nc(-c2ccccc2O)n(-c2ccccc2)n1 | -27.4% | –
Cc1nc2nc(C)c(CCC(=O)N3CCN(c4ccccc4)CC3)c(C)n2n1 | – | inactive
O=C(CSc1cccc2cccnc12)N/N=C/c1cccnc1 | – | 23.1 µM (active)
O=S(=O)(c1ccc(Br)cc1)N1CCC(c2nc3ccccc3[nH]2)CC1 | – | 18.4 µM (active)
Cc1ccc2nc(/C(C#N)=C/c3ccc(-c4ccc(C(=O)OC(C)C)cc4)o3)[nH]c2c1 | – | 7.31 µM (active)
COc1ccccc1/C=N/Nc1nc(C)c(C(C)=O)s1 | -19.1% | –
O=C(O)c1cc(S(=O)(=O)N(Cc2ccccc2)c2ccccc2)ccc1Cl | 14.8% | –
CC(=O)c1ccc(S(=O)(=O)NCc2nnnn2-c2ccccc2)cc1 | -17.2% | –
Cc1nc(-c2ccc(Cl)cc2)sc1C(=O)NN | -22.1% | –
O=C(CSc1nnc(-c2cccs2)n1-c1ccccc1)NCc1ccco1 | 2.07% | –
COc1cccc(/C=C/C(=O)OCC(=O)N2CCN(c3ccccc3)CC2)c1 | -21.8% | –
O=c1oc2cc(O)ccc2cc1-c1ccc(F)cc1 | – | 20.6 µM (active)
CN(CC(=O)O)C(=O)c1ccccc1 | 1.89% | –
N#C/C(=C(\O)C(F)(F)F)c1nnc2n1CCCCC2 | -13.9% | –
CCCCc1nnc(NC(=O)CSc2nc(C)cc(=O)[nH]2)s1 | -8% | –

Structure (SMILES) | activity change, negative = growth inhibition | Potency
NC(=O)CN1CCCC1c1ccc2c(c1)OCCO2 (configuration not stated) | -5.42% | –
C=C1C(=O)OC2C1CCC(C)=CCCC1(C)OC21 (configuration not stated) | – | 1.64 µM (active)
Cc1ccc(NC(=O)c2cc([N+](=O)[O-])ccc2Cl)c(O)c1 | 7.21% | –
COC(C[C@@H]1O[C@@H]1C(=O)[C@@H](C)OCc1ccccc1)OC | -25.6% | –
CCOC(=O)c1c(C)[nH]c(C(=O)OCC(=O)c2ccc(OC)cc2OC)c1C | -17.3% | –
O=P(O)(O)OC[C@H](O)CO | -6.58% | –
C=O | 10.9% | –
CCOC(=O)C1CCN(C(=O)Nc2ccc(C)c(Cl)c2)CC1 | -1.03% | –
N#Cc1ccc(-c2ccc3nccn3c2)cc1 | 7.78% | –
O=C(NCC1Cc2cc(F)cc(-c3cnccn3)c2O1)C1COc2ccccc2O1 (configuration not stated) | 16.4% | –
CCN(CC(=O)Nc1c(F)cccc1F)C(=O)c1cnc(C)cn1 | 1.54% | –
COc1cccc(Cn2c(=O)c(-c3ccccc3)nc3cnc(OC)nc32)c1 | 11.2% | –
Cn1cc(S(=O)(=O)NC(c2ccccc2)c2ccccc2)c(=O)n(C)c1=O | -14.7% | –
COc1ccc2ncc3c(-c4ccc(C)c(C)c4)nn(CC(=O)NC4CCCC4)c3c2c1 | – | 5.17 µM (active)
CCOC(=O)c1ccccc1N1C(=O)C2Sc3[nH]c(=O)sc3C(/C=C/c3ccccc3)C2C1=O (configuration not stated) | – | 18.4 µM (active)
CCOc1ccccc1NC(=O)Cn1c(=O)n(Cc2ccco2)c(=O)c2sc3ccccc3c21 | -27.9% | –
CCCc1nn2c(=O)cc(COC(=O)c3ccc(NC(=O)COc4ccc(F)cc4)cc3)nc2s1 | -14.8% | –
CCOC(=O)C1C(c2ccc(OC)c(OC)c2)c2c([nH][nH]c2=O)CC1(C)O (configuration not stated) | -6.37% | –
O=C(NCc1nnc(SCC(=O)N2CCCc3ccccc32)o1)c1ccccc1F | -15% | –
O=[N+]([O-])c1ccc2nc(-c3ccccn3)[nH]c2c1 | – | 0.651 µM (active)
Cc1ccsc1C(=O)OCC(=O)NCCc1ccccc1 | -7.87% | –
COC(=O)C1=C(NC(=O)C(C)(C)C)CCS1 | -7.7% | –
NC(=O)c1oc2ccccc2c1NC(=O)Cc1ccccc1 | 6.31% | –
Cc1cccc(NC(=O)C2CC(=O)OC23CCCC3)c1 (configuration not stated) | -2.24% | –
Cc1ccc(C23CC4CC(CC(C(=O)NCC(=O)O)(C4)C2)C3)cc1 | -0.354% | –

Structure (SMILES) | activity change, negative = growth inhibition | Potency
CCCCNC(=O)c1nc(C2CCN(S(=O)(=O)c3ccc(F)c(F)c3)CC2)oc1-c1cccc(C(F)(F)F)c1 | 1.62% | –
Cc1ccc(S(=O)(=O)N2CCN(C(=O)CN3C(=O)NC(C)(c4ccc(Cl)cc4)C3=O)CC2)c(C)c1 (configuration not stated) | – | 23.1 µM (active)
CC1CCCCC1NC(=O)CSc1nnc(-c2ccncc2)n1CCCN(C)C (configuration not stated) | 10.5% | –
O=C(/C=C/c1ccc2c(c1)OCO2)NCc1ccc(F)cc1 | -20.8% | –
CCOc1cc(/C=N/NC(=O)c2c(C)nc3ccc(Cl)cn23)ccc1O | – | 13 µM (active)
S=C(NC1CCCCC1)NN1CCOCC1 | -5.84% | –
COc1ccc(C(CNC(=O)CSc2ccccc2)N2CCOCC2)cc1 (configuration not stated) | -14.8% | –
CCOC(=O)c1cc2c(=O)n3ccccc3nc2n(CCCOC)c1=NC(=O)C(C)(C)Oc1ccc(Cl)cc1 | -18.4% | –
COc1cccc(C(=O)NC(=O)Nc2nc(C)cc(C(F)(F)F)n2)c1 | -1.3% | –
CC(C)OCCCNc1nc2c(c(=O)n(Cc3ccccc3F)c(=O)n2C)n1C | -9% | –
Cc1ccc(SCC(=O)N2CCN(c3ccc(F)cc3)CC2)cc1 | -23% | –
O=C(/C=C/c1ccccc1[N+](=O)[O-])OC1CCCCC1=O (configuration not stated) | -14.9% | –
CC(=O)N1CCN(C(=O)c2cccc(S(=O)(=O)Nc3ccc(C)cc3)c2)CC1 | -5.91% | –
CCc1ccccc1N(C)C(=O)C1CCCN(c2ncnc3onc(-c4ccc(F)cc4)c23)C1 (configuration not stated) | – | 13 µM (active)
Cc1noc(C)c1S(=O)(=O)N(C)C[C@H]1OCCCC[C@@H](C)Oc2ccc(NC(=O)CCCN(C)C)cc2C(=O)N([C@H](C)CO)C[C@@H]1C | -18.5% | –
Cc1ccc(C)c2[nH]c(=O)c(CCNC(=O)CC(C)C)cc12 | 10.6% | –
COc1ccc2[nH]c3ccc(OC)cc3c2c1 | -5.32% | –
Cc1c(C(=O)NCC(c2ccco2)N2CCCC2)oc2ccc(Cl)cc12 (configuration not stated) | – | 20.6 µM (active)
COc1cc(C(=O)N2CCN(C)CC2)cc(OC)c1OC | 9.33% | –
N#Cc1cccc(CN2CCC(=O)N(CCO)CC2)c1 | 4.69% | –
CCCC(C)NC(=O)C1CCN(C(=O)C2CC(=O)N(c3ccc(C)cc3)C2)CC1 (configuration not stated) | -3.56% | –
O=C(NCC(=O)N1CCN(c2ncc(C(F)(F)F)cc2Cl)CC1)c1ccc(Br)o1 | – | 16.4 µM (active)
